PKM2 activator – increases activity of human pyruvate kinase M2 | P14618 | purified PKM2, Kinase-Glo ATP luminescence, activation; response scale: 0% is enzyme alone, no compound | Potency, µM (highest dose often 57.5 µM), most hits filed as activators | 260,000 compounds, 0.34% hits; also: nearly all actives have a fitted effect of over 55% in size
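ATP formation by purified human PK-M2, quantified via coupled luciferase luminescence after 1 h at room temperature with 0.1 mM ADP and 0.5 mM PEP final.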
PLK1 PBD block – blocks phosphopeptide binding to human PLK1 polo-box domain. Plk1 PBD binding of FITC phosphopeptide, fluorescence polarization. Potency, µM, hits mostly inhibitors. AID 720504. 360,000 compounds, 2.8% hits. P53350; also: series mostly up to about 57 µM; nearly all actives have a fitted effect of over 65% in size
Target sequence (P53350 whole entry, looked up, the tested form may be a part): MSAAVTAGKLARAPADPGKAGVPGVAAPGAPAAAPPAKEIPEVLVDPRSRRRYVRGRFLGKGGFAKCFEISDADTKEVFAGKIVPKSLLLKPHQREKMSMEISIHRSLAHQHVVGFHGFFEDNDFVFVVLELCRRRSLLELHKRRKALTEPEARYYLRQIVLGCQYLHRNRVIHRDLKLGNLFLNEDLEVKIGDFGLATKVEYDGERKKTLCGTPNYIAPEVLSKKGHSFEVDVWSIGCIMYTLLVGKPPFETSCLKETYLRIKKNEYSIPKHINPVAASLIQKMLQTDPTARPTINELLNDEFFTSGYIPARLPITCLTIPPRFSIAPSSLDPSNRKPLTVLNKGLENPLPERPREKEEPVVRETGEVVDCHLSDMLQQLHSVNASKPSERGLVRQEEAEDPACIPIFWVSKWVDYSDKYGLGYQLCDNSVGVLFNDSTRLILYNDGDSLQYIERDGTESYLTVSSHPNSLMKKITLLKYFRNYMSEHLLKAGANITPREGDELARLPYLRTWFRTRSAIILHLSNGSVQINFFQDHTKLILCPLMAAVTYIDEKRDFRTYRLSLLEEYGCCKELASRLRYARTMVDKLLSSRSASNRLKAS
VDR inhibitor – vitamin D3 receptor (human) inhibition; P11473; VDR-SRC2-3 peptide fluorescence polarization, 2 h; Potency, µM, most hits filed as inhibitors; 400,000 compounds, 0.93% hits; AID 504847
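Fluorescence polarization assay measuring small-molecule disruption of VDR binding to the coregulator peptide SRC2-3. Compounds were pin-transferred (23 nl) into the reagent mix and incubated 2 h at room temperature before reading.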
Mito fusion act – blocks mitochondrial division or promotes mitochondrial fusion; S. cerevisiae fusion-defective mutant growth rescue, CellTiterGlo 48 h; AID 485298; 320,000 compounds, 0.23% hits; Potency, µM (series often up to 46.1 µM), usual class: activators; also: nearly all actives have a fitted effect of over 45% in size
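Temperature-sensitive fusion-defective S. cerevisiae (e.g. fzo1-1, mgm1-5) were grown with compound in YPEG medium (3% ethanol, 3% glycerol) for 48 hours at 37C. Growth rescue was measured as viability by CellTiterGlo luminescence after 10 minutes at ambient.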
KAT2A inh – blocks human GCN5L2 histone acetyltransferase; AID 504327; Q92830; GCN5L2 HAT assay, ThioGlo1 CoA-SH fluorescence; Potency, µM (doses to about 58.9 µM), actives largely listed as inhibitors; 390,000 compounds, 0.21% hits
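Compounds, pin-transferred from DMSO stocks, meet 20nM GCN5L2 for 15 min before the reaction begins with H3(1-25) peptide (75uM) and acetyl-CoA (70uM). Thiol-reactive ThioGlo1 reports CoA release over 20 min at room temperature.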
GLS inhibitor – blocks human kidney-isoform glutaminase activity; 410,000 compounds, 0.21% hits; AID 624170; Potency, µM (series often up to 45.5 µM), hits mostly inhibitors; O94925; GLS enzymatic activity, qHTS titration
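Coupled fluorescence readout: glutamate oxidase/HRP/Amplex Red detect glutamate formed by hKGA from L-glutamine (1 mM solution added). Buffer 45 mM KH2PO4 pH 8.2, 0.02% Tween-20; reads at t0 and 30 min RT.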
Each line names hits and unclear results; the compound was inactive in the other large screens. In the library only some 3.4% were active in any assay of this set; here they are far more common. Calls follow the shape of the dose curve; as a rule, active = well fitted curve in the direction sought with a large enough effect; inconclusive = small, poorly fitted or top-dose-only effect, or another doubt; inactive = no such curve, though single readings can be large; an effect the other way counts as inactive or inconclusive.

O=C(O)C(Cc1ccccc1)N1C(=O)/C(=C/C=C/c2ccco2)SC1=S (stereo unspecified)	PLK1 PBD block 2.67µM, KAT2A inh 8.91µM
N#Cc1c(NC(=S)NC(=O)c2ccccc2)sc2c1CCCC2	PLK1 PBD block inconclusive, VDR inhibitor inconclusive
O=C(c1ccc(S(=O)(=O)Cc2cc(F)ccc2F)c([N+](=O)[O-])c1)N1CCCCC1	PLK1 PBD block inconclusive, VDR inhibitor inconclusive
CC(C)c1ccc(C(O)P(=O)(OC2CCCCC2)OC2CCCCC2)cc1 (stereo unspecified)	Mito fusion act 12.6µM
Cc1ccccc1OCCCN1CCCC1	none
CCN(CC)C(=O)c1cc([N+](=O)[O-])cc2c1-c1ccc([N+](=O)[O-])cc1C2=C(C#N)C#N	PLK1 PBD block 9.5µM, VDR inhibitor 25µM, KAT2A inh inconclusive
O=C(c1cccc(N2C(=O)C3C4C=CC(C4)C3C2=O)c1)N1CCCCCC1 (stereo unspecified)	none
O=c1[nH]c(/C=C/c2cccnc2)c([N+](=O)[O-])c(=O)[nH]1	none
CC(Oc1ccccc1)C(=O)N1CCC2(CC1)Oc1ccc(F)cc1C(=O)C21CC(c2ccccc2)=NO1 (stereo unspecified)	PLK1 PBD block 21.2µM, VDR inhibitor inconclusive (no result: PKM2 activator, Mito fusion act, KAT2A inh)
COCCCN=C(c1ccco1)n1c(=S)nc(-c2ccco2)n(CCCOC)c1=S	PLK1 PBD block 18.9µM, VDR inhibitor inconclusive, KAT2A inh inconclusive
O=[N+]([O-])c1ccc(NCCNS(=O)(=O)c2ccccc2)c(C(F)(F)F)c1	PKM2 activator 28µM
CC1OCC23CC[C@@]4(C)CCC(C)(C)C[C@H]4[C@]2(C)CCC12C3CC[C@@]1(C)C2C(=O)CC(=O)[C@@H]1C (stereo partly specified)	none (no result: PKM2 activator, PLK1 PBD block, Mito fusion act, KAT2A inh, GLS inhibitor)
CC(C)CC(NC(=O)C(COCc1ccccc1)NC(=O)OC(C)(C)C)C(=O)NN (stereo unspecified)	PLK1 PBD block 27µM
COc1ccc(CCNC(=S)NC2CCN(Cc3ccccc3)CC2)cc1	PLK1 PBD block 29.9µM
COc1ccc2nc(NC(=O)c3nc(S(=O)(=O)Cc4ccccc4)ncc3Cl)sc2c1	none (no result: PKM2 activator, PLK1 PBD block, Mito fusion act)
CN1CCN(/C=N/c2c(C#N)cnn2-c2ccccc2)CC1	PLK1 PBD block 27µM
Cc1ccc(/C=N/n2cnc3sc(C)c(C)c3c2=O)o1	PLK1 PBD block 21µM, VDR inhibitor inconclusive
CC1=NN(C(N)=S)C(=O)C1N=Nc1ccc(Br)cc1 (stereo unspecified)	none
CNS(=O)(=O)c1ccc2c(c1)oc(=O)c1cc(S(=O)(=O)NC)ccc12	PKM2 activator 1.6µM
CCOC(=O)C(C(=O)OCC)C(Nc1ccc(Br)cc1)c1ccccc1 (stereo unspecified)	VDR inhibitor 79µM
CCOc1ccc(/C=N/NC(=O)c2cc(-c3ccco3)nc3ccccc23)cc1	none
O=C(O)/C(=C\c1ccc(F)cc1)c1ccc(-c2ccccc2)cc1	PLK1 PBD block 24µM, Mito fusion act inconclusive, KAT2A inh inconclusive (no result: PKM2 activator)
Cc1nc(Nc2ccc(Cl)cc2)c2nnn(Cc3ccccc3)c2n1	PLK1 PBD block 27µM
Cc1ccc(NC(=S)/C(C#N)=C2/Nc3ccccc3S2)cc1	PLK1 PBD block 27µM (no result: PKM2 activator, VDR inhibitor, Mito fusion act, KAT2A inh)
CN(C)C1=NCCN1CCCCc1ccccc1	none (no result: PKM2 activator)
COc1cc(/C=N/NC(=O)c2cccc3ccccc23)cc(OC)c1OC	PLK1 PBD block 30µM, KAT2A inh inconclusive (no result: PKM2 activator)
Cc1ccc(NNC(=S)Nc2ccc(C(C)C)cc2)c(C)c1	PLK1 PBD block 17µM, GLS inhibitor inconclusive
CCCN1CCN(CCCNC(=O)Cn2nc(C)n3c(cc4cc(OC)ccc43)c2=O)CC1	none (no result: PKM2 activator)
Cc1ccc(OCC(=O)NC2=NCCS2)cc1	none
CC(N)CCCP(=O)(O)O (stereo unspecified)	none (no result: PKM2 activator, PLK1 PBD block, Mito fusion act, GLS inhibitor)
Cn1c(=O)c2cc(NC(=O)Nc3ccccc3)ccc2n1Cc1ccccc1	none (no result: PKM2 activator, VDR inhibitor, Mito fusion act, KAT2A inh)
CCc1ccc(/C=N/n2c(COc3ccccc3)n[nH]c2=S)cc1	PLK1 PBD block inconclusive (no result: PKM2 activator)
O=C(Nc1ccc2nn(-c3ccc(Cl)cc3)nc2c1)c1cc2ccccc2o1	none (no result: PKM2 activator, PLK1 PBD block, Mito fusion act)
O=C(COC(=O)CCc1nc2ccccc2c(=O)[nH]1)Nc1ccc(Cl)cn1	PLK1 PBD block 15µM, VDR inhibitor inconclusive
O=C(c1nnsc1S(=O)(=O)c1ccc(Cl)cc1)N1CCOCC1	PLK1 PBD block inconclusive, VDR inhibitor inconclusive
O=C(CCCCCNC(=S)Nc1ccccc1)C[N+](=O)[O-]	none
Cc1cc(O)c(C=O)c(O)c1C(=O)O	none (no result: PKM2 activator, PLK1 PBD block, Mito fusion act, GLS inhibitor)
O=C(NCc1cc(C(F)(F)F)ccc1Cl)c1cccc2c1C(=O)c1ccc(N3CCC(Cc4ccccc4)CC3)cc1S2(=O)=O	PLK1 PBD block 24µM (no result: PKM2 activator, Mito fusion act)
N#Cc1c([N+](=O)[O-])cc([N+](=O)[O-])cc1S(=O)(=O)Cc1ccccc1	PLK1 PBD block 1.1µM, VDR inhibitor 40µM, KAT2A inh 14µM (no result: PKM2 activator)
S=c1[nH]nc(COc2ccccc2)n1/N=C/c1ccc(Cl)c(Cl)c1	PLK1 PBD block 17µM (no result: PKM2 activator)

Compound activity as filed in PubChem.
